Active and inactive are the calls of the source. The rule behind the calls is not given here.
assay: C difficile toxins, biochemical counterscreen, UDPG substrate absence, confirmatory dose response (AID 720650); settings: series mostly up to 19.5 µM; activity change, negative = inhibition: at the top concentration

SMILES	activity change, negative = inhibition	AC50
COc1cccc(CC(=O)OCC(=O)Nc2c(C)nn(-c3ccccc3)c2C)c1	0.671% (inactive)	
CN(C)c1ccc(Cl)c(NC(N)=S)c1		19.2 µM (active)
COCCn1c(NC(=S)NC(=O)C2CC2)cc(=O)[nH]c1=O	-10.3% (inactive)	
COCCCNC(=O)C1CCN(S(=O)(=O)c2c(C)noc2/C=C\c2ccc(OC)cc2)CC1		inactive
O=C(O)C1CCC(CN(Cc2cccc(Br)c2)C(=S)Nc2ccccc2F)CC1 (centres undefined)	-3.31% (inactive)	
CCCNC(=O)C[C@H]1CC[C@@H]2[C@@H](COc3ccc(NC(=O)c4ccc5c(c4)OCO5)cc3C(=O)N2C)O1		> 39 µM (inactive)
COc1cc(NC(=O)CSc2nc3[nH]ncc3c(=O)n2-c2ccccc2C)cc(OC)c1OC	-9.91% (inactive)	
FC(F)(F)c1cc(Cl)c2nc(-c3ccccc3)c(Cc3ccsc3)n2c1	-3.45% (inactive)	
CCOc1cc(/C=N\n2nnnc2N)ccc1O	-0.253% (inactive)	
Cc1cccc(-n2nnc(C(=O)NCc3ccccc3Cl)c2N)c1	-3.19% (inactive)	
CSc1nc2c(c(=O)[nH]c(=O)n2C)n1Cc1ccccc1	-0.889% (inactive)	
Oc1ccc(/C=N/n2cc(-c3ccccc3)[nH]c2=S)cc1		6.42 µM (active)
Cc1ccc(S(=O)(=O)N2CCCC2C(=O)Nc2ccc(O)cc2)cc1 (centres undefined)		16.6 µM (active)
COCCNc1oc(/C=C/c2ccccc2)nc1C#N	1.04% (inactive)	
Cc1nn(C2CC(O)C(O)C(CO)O2)c(=O)[nH]c1=O (centres undefined)	-11.3% (inactive)	
COc1cc(Cn2c(-c3ccc(O)c(OC)c3)nc3ccccc32)ccc1O	-12.9% (inactive)	
O=C(C[C@@H]1CC[C@@H]2[C@H](COC[C@@H](O)CN2C(=O)c2ccccn2)O1)NC1CCC1	-2.66% (inactive)	
CCc1ccc2oc(-c3cc(N)ccc3Cl)nc2c1	-14.5% (inactive)	
Cc1ccc(C(=O)NCCn2cc(SCC(=O)Nc3cc(C)on3)c3ccccc32)cc1	-12.2% (inactive)	
COc1cc2c(cc1O)CC[n+]1cc3c(OC)c(OC)ccc3cc1-2		> 39 µM (inactive)

SMILES	activity change, negative = inhibition	AC50
CCOC(=O)[C@@H]1[C@H]2COc3ccc(Br)cc3[C@@H]2N2C(=O)N(c3cccc(F)c3)C(=O)[C@]12C	-11.4% (inactive)	
CCNC(=O)C[C@H]1CC[C@@H]2[C@@H](COc3ccc(NC(C)=O)cc3C(=O)N2C)O1	4.3% (inactive)	
COc1ccc(/C=N/n2c(-c3cc(C)[nH]n3)n[nH]c2=S)cc1OC		> 39 µM (inactive)
CCc1ccccc1NC(=O)CN1CCN(CC(=O)NCc2ccc(Cl)cc2)CC1	5.72% (inactive)	
CCCc1cc(-c2n[nH]c(C(=O)OCC)c2-c2cscn2)c(O)cc1O	-11.6% (inactive)	
NS(=O)(=O)c1ccc(NC(=S)NCc2ccc3c(c2)OCO3)cc1		> 39 µM (inactive)
O=C(CSc1nc2cc(Cl)ccc2s1)c1ccco1		> 39 µM (inactive)
CC(C)(Oc1ccc(Cl)cc1)C(=O)NC1CC1	0.308% (inactive)	
Cc1cc(C=C2C(=O)c3ccccc3C2=O)c(C)n1-c1ccc(C(=O)O)cc1		12 µM (active)
COc1ccccc1-n1c(SCC(=O)O)nc2c(sc(=S)n2-c2ccc(Cl)c(C)c2)c1=O		> 39 µM (inactive)
Cc1cccc(/C=C/c2onc(C)c2S(=O)(=O)N2CCC(C(=O)N3CCCCCC3)CC2)c1	0.513% (inactive)	
O=C1OCC/C1=C\c1ccc(O)cc1		9.75 µM (active)
Cc1cccc(/C=C/c2onc(C)c2S(=O)(=O)N2CCC(C(=O)N3CCCCC3)CC2)c1	-16.6% (inactive)	
CC1(C)Cc2c(sc3ncn4c(=S)[nH]nc4c23)CO1		13.9 µM (active)
COc1ccc(/C=C/c2onc(C)c2S(=O)(=O)N2CCC(C(=O)N3CCC(C)CC3)CC2)cc1	-5.37% (inactive)	
Cc1onc(-c2ccccc2Cl)c1C(=O)Nc1cnn(Cc2ccccc2)c1	-8.22% (inactive)	
O=c1c2ccccc2nc(/C=C/c2ccc(O)cc2)n1-c1ccccc1O		> 39 µM (inactive)
C=CCN=c1scc(C)n1/N=C/c1ccc(O)c(O)c1		> 39 µM (inactive)
CC(=O)Nc1n[nH]c(=S)s1		> 39 µM (inactive)
